18 molecules from PubChem BioAssay (EPA / NIEHS) can be followed below.

Read-out in assay [1]: Interleukin-1 alpha (IL1a), IL1A (gene 3552)
Kind of assay: BSK_KF3CT_IL1a: BioMAP Diversity Plus: KF3CT Assay for Interleukin-1 alpha (IL1a) Biomarker Activity (AID 2283070). As to conditions: primary human keratinocytes with fibroblasts; actives raise or lower the signal. In a few lines: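 Human keratinocyte plus foreskin fibroblast primary co-culture, sampled 24 h after chemical dosing. IL-1a measured by ELISA; responses fitted bidirectionally against DMSO baseline (negative control), so gain or loss of signal both count.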

Read-out in assay [2]: TIMP metallopeptidase inhibitor 2 (TIMP2), TIMP2 (gene 7077)
Kind of assay: BSK_KF3CT_TIMP2: BioMAP Diversity Plus: KF3CT Assay for TIMP metallopeptidase inhibitor 2 (TIMP2) Biomarker Activity (AID 2283071). As to conditions: primary human keratinocytes with fibroblasts; actives raise or lower the signal. The essentials: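 Co-culture of human primary keratinocytes and foreskin fibroblasts, measured 24 h after chemical dosing. TIMP-2 quantified by ELISA and fitted in both directions relative to DMSO. Cytotoxicity checked in parallel cultures by SRB total-protein staining.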

Read-out in assay [3]: Transforming growth factor beta 1 (TGFb1), TGFB1 (gene 7040)
The assay can be described thus: BSK_KF3CT_TGFb1: BioMAP Diversity Plus: KF3CT Assay for Transforming growth factor beta 1 (TGFb1) Biomarker Activity (AID 2283072). Particulars: primary human keratinocytes with fibroblasts; actives raise or lower the signal. The essentials: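 Human keratinocyte/foreskin fibroblast co-culture; TGF-b1 measured by ELISA 24 h after dosing, fitted bidirectionally versus DMSO. Cytotoxicity checked in parallel cultures by total protein (SRB staining, 560 nm).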

Read-out in assay [4]: C-C motif chemokine 2 (Homo sapiens) (UniProt P13500)
The assay can be described thus: BSK_KF3CT_MCP1: BioMAP Diversity Plus: KF3CT Assay for Monocyte Chemoattractant Protein 1 (MCP1/CCL2) Biomarker Activity (AID 2283073). Particulars: primary human keratinocytes with fibroblasts; actives raise or lower the signal. The essentials: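 Keratinocytes and foreskin fibroblasts were co-cultured, dosed with chemical, and sampled 24 h later. MCP-1 was quantified by ELISA, and the endpoint was analyzed with bidirectional fitting using DMSO as negative control.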

Read-out in assay [5]: Matrix Metallopeptidase 9 (MMP9), MMP9 (gene 4318)
Kind of assay: BSK_KF3CT_MMP9: BioMAP Diversity Plus: KF3CT Assay for Matrix Metallopeptidase 9 (MMP9) Biomarker Activity (AID 2283074).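 As to AC50: MMP9 protein level quantified by ELISA in the co-culture.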 Particulars: primary human keratinocytes with fibroblasts; actives raise or lower the signal. In a few lines:
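Keratinocyte plus foreskin fibroblast human primary skin co-culture was dosed with chemical and MMP-9 was quantified by ELISA 24 h later. Bidirectional curve fitting used DMSO as negative control and activity baseline.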

Read-out in assay [6]: urokinase plasminogen activator (uPA), PLAU (gene 5328)
Kind of assay: BSK_KF3CT_uPA: BioMAP Diversity Plus: KF3CT Assay for urokinase plasminogen activator (uPA) Biomarker Activity (AID 2283075). As to conditions: primary human keratinocytes with fibroblasts; actives raise or lower the signal. The essentials: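 Human keratinocyte plus foreskin fibroblast primary co-culture exposed to chemical for 24 h. uPA levels were quantified by ELISA, and activity was fitted bidirectionally against a DMSO negative-control baseline.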

Read-out in another assay: CD40, CD40 (gene 958)
Kind of assay: BSK_LPS_CD40: BioMAP Diversity Plus: LPS Assay for CD40 Biomarker Activity (AID 2283076). Particulars: primary human HUVEC with PBMC; actives raise or lower the signal. The essentials:
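CD40 signal, measured by ELISA, is fitted in both directions relative to DMSO vehicle. The system is an LPS-driven human vascular primary co-culture of endothelial cells and PBMC, sampled 24 h after compound addition.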

Read-out in assay [7]: E-selectin (Homo sapiens) (UniProt P16581)
Kind of assay: BSK_LPS_Eselectin: BioMAP Diversity Plus: LPS Assay for Eselectin Biomarker Activity (AID 2283077). Particulars: primary human HUVEC with PBMC; actives raise or lower the signal. The essentials:
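Signal of E-selectin, detected by ELISA, served as the endpoint; cells were umbilical vein endothelium with PBMC, read 24 h after treatment. DMSO defined baseline, and both increases and decreases were fitted.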

Read-out in assay [8]: Interleukin-8 (IL8), CXCL8 (gene 3576)
Kind of assay: BSK_LPS_IL8: BioMAP Diversity Plus: LPS Assay for Interleukin-8 (IL8) Biomarker Activity (AID 2283078). Particulars: primary human HUVEC with PBMC; actives raise or lower the signal. The essentials: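 Endothelial cells and PBMC from human donors are co-cultured, treated with chemicals and LPS, then assayed for IL-8 by ELISA after 24 h. Parallel SRB staining (0.1% SRB after 10% TCA fixation, 560 nm) flags cytotoxicity.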

Assay [9] can be described thus: BSK_LPS_SRB: Viability Assessment in the BioMAP Diversity Plus: LPS Assay (AID 2283079).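 Also: total protein by sulforhodamine B absorbance as a cytotoxicity measure; measured one day after compound addition.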 Particulars: primary human HUVEC with PBMC. The essentials: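 Overt cytotoxicity was gauged by sulforhodamine B total-protein staining in a primary human vascular endothelial and mononuclear cell co-culture 24 h post-dosing. Activity was fitted in both directions relative to DMSO.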

Structures are written as SMILES. The source made the active and inactive calls. The calls were made as follows: active = hit-call score of the fitted dose curve at least 0.9, where 1 is the maximum; inactive = score below 0.9.

Chain of E-selectin (Homo sapiens) (P16581 whole entry, looked up): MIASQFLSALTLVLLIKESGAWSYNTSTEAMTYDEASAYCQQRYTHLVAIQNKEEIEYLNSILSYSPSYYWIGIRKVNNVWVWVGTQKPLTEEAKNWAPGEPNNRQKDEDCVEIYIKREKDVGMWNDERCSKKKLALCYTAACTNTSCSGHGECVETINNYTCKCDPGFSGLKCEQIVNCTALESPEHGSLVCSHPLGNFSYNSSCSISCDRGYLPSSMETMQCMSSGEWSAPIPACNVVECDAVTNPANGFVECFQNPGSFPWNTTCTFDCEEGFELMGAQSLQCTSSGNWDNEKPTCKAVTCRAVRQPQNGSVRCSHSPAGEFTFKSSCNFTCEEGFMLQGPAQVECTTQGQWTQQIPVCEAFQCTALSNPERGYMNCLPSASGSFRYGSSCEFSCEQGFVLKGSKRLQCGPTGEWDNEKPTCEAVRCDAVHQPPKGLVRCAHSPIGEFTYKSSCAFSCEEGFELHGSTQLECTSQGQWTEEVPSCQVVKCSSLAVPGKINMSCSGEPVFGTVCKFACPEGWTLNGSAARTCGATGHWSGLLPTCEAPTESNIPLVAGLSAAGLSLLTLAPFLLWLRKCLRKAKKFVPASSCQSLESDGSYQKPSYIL

By AC50 is commonly meant the concentration at which the activity in the assay is half-maximal. Turning to `CC(Oc1cccc(Cl)c1)C(=O)O` (configuration not stated), in assay [1], the AC50 is 1.15 µM (active). The outcome in assay [2] was “inactive”; in [3] it was “inactive”; in assay [4] it was “inactive”; in assay [5] it was “inactive”; in [6], “inactive”; with CD40, CD40 (gene 958), “inactive”. Also, the outcome in assay [7], in [8] and in assay [9] was inactive.

For `Cc1ccn2nc(S(=O)(=O)Nc3c(F)cccc3F)nc2n1`, the outcome was “inactive” in [2]; “inactive” in assay [3]; “inactive” in assay [4]; “inactive” in assay [5]; “inactive” in assay [6]; “inactive” in the assay with CD40, CD40 (gene 958). Besides, the result in assay [7] and in [8] was inactive. In addition, in assay [9], the AC50 was 1.06 µM (active).

For the molecule `C#CC(C)(C)NC(=O)c1cc(Cl)cc(Cl)c1`, the outcome in [2] was “inactive”; in [3] it was “inactive”; in assay [4], “inactive”; in [5] it was “inactive”; in assay [6], “inactive”; with CD40, CD40 (gene 958), “inactive”. The result in assay [7], in [8] and in [9] was inactive.

In the case of `C#CCC1=C(C)C(OC(=O)C2C(C=C(C)C)C2(C)C)CC1=O` (configuration not stated), the result in assay [2], in assay [3], in [4], in assay [5] and in assay [6] was inactive. The AC50 with CD40, CD40 (gene 958) is 20 µM (active); in assay [7], 28.4 µM (active); in [8], 26.7 µM (active); in assay [9] it was 29.1 µM (active).

Take `C[Si](Cn1cncn1)(c1ccc(F)cc1)c1ccc(F)cc1`: the outcome in assay [2] was “inactive”; in assay [3] it was “inactive”; in assay [4], “inactive”; in assay [5] it was “inactive”; in assay [6], “inactive”; in the assay with CD40, CD40 (gene 958), “inactive”. For the same molecule, the result in assay [8] and in assay [9] was inactive. The AC50 in [7] is 15 µM (active).

Turning to `CNC(=O)ON=C(C)SC`, the outcome is “inactive” in assay [2]; “inactive” in assay [3]; “inactive” in assay [4]; “inactive” in assay [5]; “inactive” in assay [6]; “inactive” in the assay with CD40, CD40 (gene 958). For the same molecule, the outcome in assay [7], in assay [8] and in assay [9] was inactive.

For the molecule `CCOP(=S)(OCC)Oc1ccc([N+](=O)[O-])cc1`, the outcome in [2], in [3], in assay [4], in assay [5], in [6] and in [7] was inactive. Further, the outcome in assay [8] and in [9] was inactive. For the same molecule, the AC50 with CD40, CD40 (gene 958) is 16.7 µM (active).

Turning to `CCCCSP(=O)(SCCCC)SCCCC`, the outcome in assay [2], in assay [3], in assay [4], in [5] and in [6] was inactive. Moreover, the AC50 in the assay with CD40, CD40 (gene 958) is 31.8 µM (active); in assay [7], 32.6 µM (active); in assay [8], 27.1 µM (active); in assay [9], 16 µM (active).

Regarding `Nc1c(Cl)cc([N+](=O)[O-])cc1Cl`, the outcome in assay [2] was “inactive”; in assay [3], “inactive”; in assay [4] it was “inactive”; in assay [5], “inactive”; in assay [6], “inactive”; in the assay with CD40, CD40 (gene 958) it was “inactive”. In addition, the outcome in [7], in assay [8] and in [9] was inactive.

For `COc1ccc(C(=CC(=O)N2CCOCC2)c2ccc(Cl)cc2)cc1OC`, the result in assay [2], in assay [3], in assay [4], in [5], in [6] and in [8] was inactive. Moreover, the result in assay [9] was inactive. In addition, the AC50 was 14.1 µM (active) with CD40, CD40 (gene 958) and 10.3 µM (active) in assay [7].

With `C=C(C)[C@H]1Cc2c(ccc3c2O[C@@H]2COc4cc(OC)c(OC)cc4[C@@H]2C3=O)O1`, the result in assay [2], in assay [3], in assay [4], in [6] and in [8] was inactive. The AC50 in assay [5] is 16.7 µM (active); with CD40, CD40 (gene 958), 6.01 µM (active); in [7], 20 µM (active); in assay [9] it was 10.9 µM (active).

Regarding `CSc1nnc(C(C)(C)C)c(=O)n1N`, the outcome in assay [2] is “inactive”; in assay [3], “inactive”; in [4], “inactive”; in assay [5], “inactive”; in assay [6], “inactive”; in the assay with CD40, CD40 (gene 958) it was “inactive”. The outcome in assay [7], in assay [8] and in assay [9] was inactive.

For `CCc1cccc(C)c1N(C(=O)CCl)C(C)COC` (configuration not stated), the outcome in [2], in assay [3], in assay [4], in assay [5], in assay [6] and in [7] was inactive. For the same molecule, the outcome in assay [8] and in assay [9] was inactive. Also, the AC50 with CD40, CD40 (gene 958) is 17.5 µM (active).

With `Cc1cc(C2CC2)nc(Nc2ccccc2)n1`, the result in [2], in assay [3], in assay [4], in [5], in assay [6] and in assay [7] was inactive. Besides, the result in [8] was inactive. Moreover, the half-maximal activity concentration (AC50) with CD40, CD40 (gene 958) is 14.8 µM (active); in [9], 24.7 µM (active).

As for `CCCOCC(=Nc1ccc(Cl)cc1C(F)(F)F)n1ccnc1`, the AC50 in assay [2] is 31.7 µM (active); in assay [3], 31.1 µM (active); in assay [4] it was 31.3 µM (active); in [5], 28 µM (active); in [6] it was 33.2 µM (active); in the assay with CD40, CD40 (gene 958), 22.3 µM (active). Moreover, the results for the AC50 in assay [7], in [8] and in [9] were 16.2 µM (active), 32.5 µM (active) and 31.4 µM (active), respectively.

`CCOC(=O)COc1cc(-c2nn(C)c(OC(F)F)c2Cl)c(F)cc1Cl`: the outcome is “inactive” in assay [2]; “inactive” in assay [3]; “inactive” in assay [4]; “inactive” in assay [5]; “inactive” in [6]; “inactive” in the assay with CD40, CD40 (gene 958). The result in [7], in [8] and in assay [9] was inactive.

Take `CCOP(=O)(NC(C)C)Oc1ccc(SC)c(C)c1` (configuration not stated): the outcome in assay [2] is “inactive”; in assay [3], “inactive”; in [4] it was “inactive”; in [5] it was “inactive”; in [6], “inactive”; with CD40, CD40 (gene 958), “inactive”. Besides, the result in assay [7], in [8] and in assay [9] was inactive.

As to `COP(=O)(OC)C(O)C(Cl)(Cl)Cl` (configuration not stated), the outcome in assay [2] was “inactive”; in assay [3], “inactive”; in assay [4] it was “inactive”; in [5], “inactive”; in [6], “inactive”; with CD40, CD40 (gene 958) it was “inactive”. Also, the outcome in assay [7] and in assay [9] was inactive.
